# Measured values from the supplement of paper PMC13380429.
# What was measured:
# [1] = tested on: Vero E6 infected with SARS-CoV-2; test: morphology score (similarity to uninfected cells); higher = more like uninfected cells; conditions: 24 h
# [2] = tested on: Vero E6 infected with SARS-CoV-2; test: SARS-CoV-2 infection rate relative to infected DMSO; higher = more infection, active = 60 or less; conditions: 24 h
Compound,morphology score [1],SARS-CoV-2 infection rate [2]
C[N+](C)(C)CCOC(N)=O [carbachol] (10 µM),-0.148,101% (inactive)
Cc1nc2c([nH]1)-c1ccccc1N(C(=O)c1ccc(NC(=O)c3ccccc3-c3ccccc3)cc1)CC2 [conivaptan] (10 µM),0.193,107% (inactive)
O=C(/C=C/c1ccc2c(c1)OCO2)N1CCCCC1 [ilepcimide] (10 µM),0.197,95.5% (inactive)
N[C@@H](CC(=O)Nc1ccc(Oc2cc(F)c(F)cc2Br)cc1)C(=O)O (10 µM),0.233,98% (inactive)
O=C(O)C(=O)c1cn(Cc2ccccc2)c2ccc(-c3ccc(OC(F)(F)F)cc3)cc12 [tiplaxtinin] (10 µM),0.0476,106% (inactive)
C#Cc1cccc(Nc2ncnc3cc(OC)c(OCCCCCCC(=O)NO)cc23)c1 (0.833333 µM),-0.262,122% (inactive)
COc1cc2c(cc1OC)-c1cc3nc4ccccc4nc3n1C(C)(C)C2 (10 µM),0.134,91% (inactive)
CN1CCN(c2ccc(C(=O)Nc3n[nH]c4ccc(Cc5cc(F)cc(F)c5)cc34)c(NC3CCOCC3)c2)CC1 [entrectinib] (0.833333 µM),0.134,96.5% (inactive)
C[C@H](Oc1cc(-c2cnn(C3CCNCC3)c2)cnc1N)c1c(Cl)ccc(F)c1Cl [crizotinib-(S)] (0.833333 µM),0.602,99% (inactive)
CNS(=O)(=O)Nc1nccc(Cc2c(C)c3ccc(Oc4ncccn4)cc3oc2=O)c1F (0.833333 µM),-0.0748,113% (inactive)
CN1CCN(c2c(F)cc3c(=O)c(C(=O)O)cn(CCF)c3c2F)CC1 [fleroxacin] (10 µM),-0.043,115% (inactive)
O=C(Nc1ccc(S(=O)(=O)Nc2ccccc2Cl)c(Cl)c1)c1ccccn1 (10 µM),-0.132,114% (inactive)
CC(C)(Oc1ccc(Cl)cc1)C(=O)O [clofibric-acid] (10 µM),-0.0106,98.5% (inactive)
CNCC[C@@H](Oc1ccccc1C)c1ccccc1 [atomoxetine] (10 µM),0.0668,102% (inactive)
CC/C(=C(/c1ccc(/C=C/C(=O)O)cc1)c1ccc2[nH]ncc2c1)c1ccc(F)cc1Cl (10 µM),0.0792,103% (inactive)
CC1=C(CC(=O)O)c2cc(F)ccc2/C1=C\c1ccc([S+](C)[O-])cc1 (stereo not given) [sulindac] (10 µM),0.0804,104% (inactive)
CC(OC(=O)NCC1(CC(=O)O)CCCCC1)OC(=O)C(C)C (stereo not given) [gabapentin-enacarbil] (10 µM),-0.0175,112% (inactive)
COc1cc(C(C)=O)ccc1O [apocynin] (10 µM),0.331,97% (inactive)
Cn1c(Nc2ccc(C(F)(F)F)cc2)nc2cc(Oc3ccnc(-c4ncc(C(F)(F)F)[nH]4)c3)ccc21 (10 µM),-0.041,100% (inactive)
O=S(=O)(O)c1ccc(O)cc1 [4-phenolsulfonic-acid] (10 µM),-0.0939,114% (inactive)

Compound,morphology score [1],SARS-CoV-2 infection rate [2]
COc1cc(OC)c(/C=C/S(=O)(=O)Cc2ccc(OC)c(OP(=O)(O)O)c2)c(OC)c1 [briciclib] (0.833333 µM),-0.0884,92% (inactive)
O=C(OCC(COC(=O)c1cccnc1)(COC(=O)c1cccnc1)COC(=O)c1cccnc1)c1cccnc1 [niceritrol] (0.833333 µM),0.129,96.5% (inactive)
Cc1ccc2c(c1)=C(c1ccccc1)C(C1=NN(C(=O)CCC(=O)O)C(c3ccc(Br)cc3)C1)C(=O)N=2 (stereo not given) (10 µM),-0.085,104% (inactive)
CCOC(=O)C1=C(C)NC(=S)NC1c1cccc(O)c1 (stereo not given) [monastrol] (10 µM),0.0534,93% (inactive)
CNc1cc2[nH]c(=O)n(-c3ccc(NC(=O)NS(=O)(=O)c4ccc(Cl)s4)cc3)c(=O)c2cc1F [elinogrel] (10 µM),0.235,87.5% (inactive)
COc1cc(C[C@H]2C(=O)OC[C@@H]2Cc2ccc(OC)c(OC)c2)ccc1O [arctigenin] (10 µM),0.0564,108% (inactive)
C/C(=N\NC(=O)[C@@H]1C(=O)NC[C@H]1c1ccccc1)c1cccc(Br)c1 (10 µM),-0.162,112% (inactive)
CCCCNNC(=O)c1ccc(Br)cc1 (0.833333 µM),-0.294,116% (inactive)
OC[C@H]1O[C@@H](OCCc2ccc(O)cc2)[C@H](O)[C@@H](O)[C@@H]1O [salidroside] (10 µM),0.0363,116% (inactive)
CO[C@@]1(NC(=O)C(C(=O)O)c2ccc(O)cc2)C(=O)N2C(C(=O)O)=C(CSc3nnnn3C)CO[C@@H]21 (stereo not given in full) [moxalactam] (10 µM),-0.0497,110% (inactive)
O=c1[nH]c2ccccc2c(=O)n1CCCN1CCN(c2ccccc2)CC1 [pelanserin] (10 µM),0.0358,104% (inactive)
Nc1ccc2cc3ccc(N)cc3nc2c1 [proflavine-hemisulfate] (0.833333 µM),0.26,80.5% (inactive)
O=C1Nc2ccc(I)cc2C1=Cc1cc(Br)c(O)c(Br)c1 (10 µM),0.384,98.5% (inactive)
COc1nc(C)cnc1NS(=O)(=O)c1cccnc1-c1ccc(-c2nnco2)cc1 [zibotentan] (10 µM),0.109,120% (inactive)
CC[C@H]1OC(=O)[C@H](C)C(=O)[C@H](C)[C@@H](O[C@@H]2O[C@H](C)C[C@H](N(C)C)[C@H]2O)[C@](C)(OC)C[C@@H](C)C(=O)[C@H](C)[C@H]2N(CCCCn3cnc(-c4cccnc4)c3)C(=O)O[C@]12C [telithromycin] (10 µM),0.0131,118% (inactive)
O=[N+]([O-])c1cnc(Sc2nnc(O)n2-c2ccc3c(c2)OCCO3)s1 (0.833333 µM),0.392,76.5% (inactive)
Cc1ncc(COP(=O)([O-])[O-])c(CN(CCN(CC(=O)O)Cc2c(COP(=O)([O-])O)cnc(C)c2O)CC(=O)O)c1O.[Mn].[Na+].[Na+].[Na+] [Mangafodipir (trisodium)] (10 µM),-0.000637,120% (inactive)
CCOc1nc2cccc(C(=O)O)c2n1Cc1ccc(-c2ccccc2-c2noc(=O)[nH]2)cc1 [azilsartan] (10 µM),0.0851,109% (inactive)
Cc1csc(-c2nnc(Nc3ccc(Oc4ncccc4-c4ccnc(N)n4)cc3)c3ccccc23)c1 (0.833333 µM),0.202,19.5% (active)
CCc1cccc(CC)c1NC(=O)N1Cc2[nH]nc(NC(=O)c3ccc(N4CCN(C)CC4)cc3)c2C1 (10 µM),0.108,113% (inactive)

Compound,morphology score [1],SARS-CoV-2 infection rate [2]
CON [methoxyamine] (10 µM),0.192,99% (inactive)
CCCC(C)NC(=O)c1ccc(Cl)c(Cl)c1 (stereo not given) (10 µM),-0.46,119% (inactive)
CC(=O)CCCCn1c(=O)c2c(ncn2C)n(C)c1=O [pentoxifylline] (10 µM),0.0323,104% (inactive)
O=C1C=C2C=C[C@@H]3C[C@@]2(O1)[C@H]1CCCCN31 [securinine] (10 µM),0.327,85.5% (inactive)
CC1(C)C[C@@H]1C(=O)N/C(=C\CCCCSC[C@H](N)C(=O)O)C(=O)O [Cilastatin Sodium] (10 µM),0.215,88.5% (inactive)
COC1=C(OC)C(=O)C(CCCCCCCCCCO)=C(C)C1=O [idebenone] (10 µM),-0.0056,92.5% (inactive)
Cc1ncc(C)n2nc([C@@H]3C[C@H]3c3nc4c5cccnc5ccn4c3C)nc12 (10 µM),-0.0961,106% (inactive)
Fc1ccc2c(CCNCc3cccc(OCC(F)(F)C(F)F)c3)c[nH]c2c1 [idalopirdine] (10 µM),-0.145,114% (inactive)
O=C1NC(=O)[C@@H](c2cn3c4c(cccc24)CCC3)[C@@H]1c1c[nH]c2ccccc12 [tivantinib] (10 µM),-0.141,107% (inactive)
COc1ncc(-c2ccc3c(Nc4cc(Oc5cc(F)cc(F)c5)cc(C(=O)O)c4)c(S(=O)(=O)NC4CC4)cnc3c2)c(OC)n1 (10 µM),-0.00104,109% (inactive)
CC(=O)NC[C@H]1CN(c2ccc(N3CCN(C(=O)CO)CC3)c(F)c2)C(=O)O1 [eperezolid] (10 µM),0.0417,112% (inactive)
CC(/C=C1\SC(=S)N(CC(=O)O)C1=O)=C\c1ccccc1 [epalrestat] (10 µM),0.192,106% (inactive)
CC[C@@]1(O)C(=O)OCc2c1cc1n(c2=O)Cc2c-1nc1cc(F)c(C)c3c1c2[C@@H](N)CC3 [exatecan-mesylate] (0.833333 µM),0.0535,110% (inactive)
"COc1ccc2c(c1OC)C(=O)O[C@@H]2[C@H]1c2cc3c(cc2CCN1C)OCO3 [hydrastine-(1R,9S)] (10 µM)",-0.0178,108% (inactive)
COc1ccc2[nH]c(C(=O)c3ccccc3)cc2c1 (0.833333 µM),-0.112,110% (inactive)
CCOC(=O)c1ncn2c1[C@@H]1CCCN1C(=O)c1cc(OC)ccc1-2 (10 µM),0.286,95% (inactive)
Cc1cccc(OCC(O)CNC(C)(C)C)c1C (stereo not given) [xibenolol] (10 µM),0.0955,97.5% (inactive)
O=C(Nc1ccc(S(=O)(=O)Nc2nccs2)cc1)C(c1ccccc1)c1ccccc1 (10 µM),-0.0899,105% (inactive)
c1ccc(C2CC2)c(OCC2=NCCN2)c1 [cirazoline] (10 µM),0.0206,102% (inactive)
CO[C@H]1/C=C/O[C@@]2(C)Oc3c(C)c(O)c4c(O)c(c(/C=N/N=C/N5CCCCC5)c(O)c4c3C2=O)NC(=O)/C(C)=C\C=C\[C@H](C)[C@H](O)[C@@H](C)[C@@H](O)[C@@H](C)[C@H](OC(C)=O)[C@@H]1C (10 µM),0.053,108% (inactive)
